Most compounds without a hit are left out; they make up all but 5.7% or so of the library.
PI4K2A block – inhibitors of human PI4K2A | Q9BTU6 | purified PI4K2A, ADP-Glo luminescence, 1 h; active compounds read low | activity change, negative = inhibition, % at 76.9 µM | 420,000 compounds, 0.13% hits; in the data active means activity change below about -50%; inconclusive means mostly about -30% to -49%;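 further: -100% = wells without enzyme as full effect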
Target sequence (Q9BTU6 whole entry, looked up): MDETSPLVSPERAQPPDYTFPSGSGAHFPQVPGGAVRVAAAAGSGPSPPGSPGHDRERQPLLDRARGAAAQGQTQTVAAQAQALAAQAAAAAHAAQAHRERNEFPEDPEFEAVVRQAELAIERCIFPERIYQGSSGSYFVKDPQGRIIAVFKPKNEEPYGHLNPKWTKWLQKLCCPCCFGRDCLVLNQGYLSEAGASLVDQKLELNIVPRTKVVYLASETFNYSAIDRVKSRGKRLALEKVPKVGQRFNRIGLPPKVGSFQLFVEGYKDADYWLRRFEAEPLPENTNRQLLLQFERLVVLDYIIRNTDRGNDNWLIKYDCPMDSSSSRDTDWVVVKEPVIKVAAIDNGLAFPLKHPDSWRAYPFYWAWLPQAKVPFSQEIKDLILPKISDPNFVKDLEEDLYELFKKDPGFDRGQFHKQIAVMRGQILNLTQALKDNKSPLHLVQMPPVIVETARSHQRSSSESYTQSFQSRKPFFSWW
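PI4K2A activity was measured by ADP-Glo luminescence: enzyme (4 ug/mL stock) and phosphatidylinositol (1.2 mM stock) in Tris pH 7.5/MgCl2/EGTA/Triton X-100 buffer were reacted with ATP (300 microM stock) for one hour at ambient temperature.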
KB-V1 MDR tox – kills drug-selected multidrug resistant KB-V1 cells. KB-V1 MDR cells viability, CellTiter-Glo, 72 h. Potency, µM (highest dose often 46.1 µM), most hits filed as cytotoxic. 400,000 compounds, 3.4% hits. AID 1347076; further: potency means the concentration at half of the fitted maximal effect; nearly all actives have a fitted effect of over 60% in size
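qHTS viability screen in drug-selected KB-V1 MDR cells: 72 h compound treatment at 37 degrees C, ATP luminescence end point.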
Nrf2 inh – inhibitors of Nrf2 signaling | A549 ARE-Fluc reporter, luciferase luminescence, 18-24 h | Potency, µM (series often up to 46 µM), for inactives: at the top dose activity change, negative = inhibition, usual class: inhibitors | 360,000 compounds, 2.1% hits; further: potency means the concentration at half of the fitted maximal effect; nearly all actives have a fitted effect of over 60% in size
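Reporter: ARE-Fluc in A549. Exposure: 18-24 h, 37 °C, 5% CO2, 5% FBS OPTI-MEM. Readouts: fluorescent cytotoxicity (CellTiter-Fluor), then luminescent Nrf2 signal after BugLite.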
Giardia killer – Giardia lamblia killing; Giardia lamblia trophozoite viability; activity change, % at 7.66 µM, hits read low; 340,000 compounds, 0.15% hits; AID 540267; in the data active means activity change below about -80%; inconclusive means between about -30% and that limit;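 further: parasites exposed to compound for two days anaerobically before the ATP read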
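Compounds were tested on trophozoites seeded at 100 cells/well and held 48 hrs at 37 deg C anaerobically. An ATP-based luminescent kit measured the remaining live cells.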
KB-3-1 tox – kills parental KB-3-1 adenocarcinoma cells. 400,000 compounds, 1.4% hits. AID 1347075. Potency, µM (highest dose often 46.1 µM), hits mostly cytotoxic. KB-3-1 viability, CellTiter-Glo ATP luminescence, 72 h; further: potency means the concentration at half of the fitted maximal effect; nearly all actives have a fitted effect of over 60% in size
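Multi-concentration cytotoxicity screen in KB-3-1 cells grown in DMEM lacking phenol red with 10% FBS. After 72 h at 37 °C with compound, ATP-dependent luminescence was recorded.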
A549 tox – kills or reduces viability of A549 cells in Nrf2 counter-screen; A549 ARE-Fluc cells, CellTiter-Fluor viability, 18-24 h; Potency, µM (titrated, usually from 46 µM), inactives show at the highest dose activity change, negative = cytotoxicity, most hits filed as inhibitors; 390,000 compounds, 0.16% hits; further: potency means the concentration at half of the fitted maximal effect
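A549 ARE-Fluc cells in 5% FBS OPTI-MEM, 5000 cells/well, rested 2 h then exposed to compounds in concentration-response for 18-24 h at 37 °C. Viability by CellTiter-Fluor fluorescence (Ex 405/Em 525) after 30 min; luciferase luminescence (BugLite, 15 min, RT) read afterwards.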
* hit, by the source's call; i = inactive; ? = inconclusive; · = no result shown; [ ] = remark or other dose. Unless noted, the call rests on the fitted dose curve; in most records, active means well fitted curve in the direction sought with a large enough effect; inconclusive means small, poorly fitted or top-dose-only effect, or another doubt; inactive means no such curve, though single readings can be large; an effect the other way counts as inactive or inconclusive. Unless noted, on the % scale 0 is the no-effect control and ±100 the full control effect.

SMILES	PI4K2A block	KB-V1 MDR tox	Nrf2 inh	Giardia killer	KB-3-1 tox	A549 tox
CN(Cc1cccc(-c2ccncc2)c1)C(=O)Oc1ccccc1Cc1ccccc1	-3	?	·	·	15µM*	·
O=C(CCCc1nc(-c2ccc(Cl)cc2)no1)NCC1CCCO1 (stereo not given)	-7	13µM*	13µM*	-5	10µM*	-5%
COC(=O)C(O)(c1ccc(NC(=S)NC(=O)c2ccccc2)cc1)C(F)(F)F (stereo not given)	0	i	16µM*	1	i	-9%[1.84 µM]
CC(C)NCC(O)c1ccc(N)c(C#N)c1 (stereo not given)	4	·	·	·	·	·
CCN(CC)S(=O)(=O)c1cc(NC(=O)C(C)N2CC=C(c3ccccc3)CC2)ccc1C (stereo not given)	-8	16µM*	?	4	21µM*	-18%
Cc1ccc(-c2nc(N(C)C3CCN(C)CC3)c3ccccc3n2)cc1	-4	21µM*	9%	7	i	4%
COc1cc(/C=C2\C[C@H]3[C@@H]4CC=C5C[C@@H](N6CCCC6)CC[C@]5(C)[C@H]4CC[C@]3(C)[C@H]2O)cc(OC)c1OC	-4	2.9µM*	16%	-1	i	?
O=C1C(=O)c2cccc3cccc1c23	9	?	11%	6	16µM*	1%
O=C(O)[C@@H]1CCN1	3	·	·	·	·	·
Fc1ccc(-c2nc3c(-c4ccc(F)cc4)cnn3cc2CCN2CCOCC2)cc1	-3	?	?	-6	i	0%
CCCCn1c(=O)c(C(=O)NCc2ccccc2Cl)c(O)c2ccccc21	0	i	?	-20	i	7%
COC(=O)C1=C(c2ccccc2OCc2ccccc2)C[C@@H]2CC[C@H]1N2C(=O)NCc1ccc(F)cc1	1	18µM*	23µM*	7	21µM*	?
Cc1nc2cc(OC(=O)N(C)Cc3cccc(-c4ccncc4)c3)ccc2s1	-5	i	·	·	?	·
COC1C(O)C(C)OC(OC2C(Oc3cccc4c(O)c5c(=O)oc6ccc(C)c7c(=O)oc(c34)c5c67)OC(C)C(O)C2O)C1O (stereo not given)	-4	i	?	4	15µM*	-17%
COC(=O)C1=C(c2ccc(F)cc2OCc2ccccc2)C[C@@H]2CC[C@H]1N2C(=O)NCc1ccc(F)cc1	-2	i	?	-12	?	-15%
C[N+]1=C(/C=C/Nc2ccccc2)C(C)(C)c2ccccc21	0	21µM*	?	11	?	?
CN1CCC(N(C)c2ncnc3ccc(Br)cc23)CC1	8	i	·	-3	i	-6%
COc1ccc(NC(=O)CN2C(=O)C(C)N=C(c3ccccc3F)c3cc(Cl)ccc32)c(OC)c1 (stereo not given)	4	·	·	·	·	1%
c1ccc2nc3ccccc3nc2c1	-1	i	21µM*	4	i	?
Cc1[nH]c2ccccc2c1P(=S)(c1ccccc1)c1ccccc1	·	·	-10%	·	·	0%
Cc1ccccc1-c1nn2c(=O)cc(CN3CCN(C(=O)COc4ccccc4Cl)CC3)nc2s1	2	i	·	·	i	-9%
COc1cc(C)c(CN2CCN(c3ccccc3)CC2)cc1C	4	13µM*	2%	-9	i	12%
Cc1ccccc1[N+](=O)[O-]	-3	i	-2%	5	?	-4%
Cc1ccc(OCC(=O)N2CCN(CCc3ccncc3)CC2)cc1C	-2	i	15%	·	i	13%
CN1CCN(c2ccc([N+](=O)[O-])c(N/N=C3\CN4CCC3CC4)c2)CC1	1	i	0%	9	i	21µM*
SMILES	PI4K2A block	KB-V1 MDR tox	Nrf2 inh	Giardia killer	KB-3-1 tox	A549 tox
CC[C@@H](C)[C@H](C(CC(=O)N1CCCC1[C@@H](OC)[C@H](C)C(=O)N[C@H](Cc1ccccc1)c1nccs1)OC)N(C)C(=O)[C@H](NC(=O)[C@@H](C(C)C)N(C)C)C(C)C (stereo not given in full)	-3	0.18µM*	?	?	?	?
CN1CCN(Cc2ccccc2Sc2ccccc2)CC1	10	21µM*	-3%	1	i	-18%
CC(C)Cn1c(O)c(N=NC(=O)c2cccc(S(=O)(=O)N3CCCCC3)c2)c2ccccc21	3	2.1µM*	21µM*	6	?	?
O=C1C(=O)c2ccccc2-c2ccccc21	?	4.1µM*	18µM*	?	5.2µM*	?
CN(Cc1cccc(-c2ccncc2)c1)C(=O)Oc1ccccc1Cl	1	i	·	·	15µM*	·
CC(=O)O[C@H]1C[C@@H]2OC3C=C(C)CCC3(C)[C@@]1(C)[C@@]21CO1 (stereo not given in full)	1	1.6µM*	6.5µM*	11	2.3µM*	·
CCOC(=O)c1c(C)[nH]c(C)c1S(=O)(=O)NCC(=O)N1CCN(c2cc(Cl)ccc2C)CC1	-3	i	?	·	i	1%
COC(=O)C(NC(C)=O)(Nc1nc2c(C)cc(C)cc2s1)C(F)(F)F (stereo not given)	1	?	?	-9	?	?
CCc1nc(SC)ncc1C(=O)Nc1ccc(Cl)cc1C(=O)c1ccccc1	4	i	?	·	i	9%
Cn1nc(-c2ccccc2)nc2c(=O)n(C)c(=O)nc1-2	·	5.8µM*	2.6µM*	-89*	4.6µM*	3.7µM*
C[C@]12CC[C@@H](O)CC1=CCC1C2CC[C@@]2(C)C1CC[C@@H]2N (stereo not given in full)	5	i	?	-26	i	3%
CC(C)(C)c1ccc(CSc2cnn(C(C)(C)C)c(=O)c2Cl)cc1	1	?	0.15µM*	9	?	-10%
CSc1ccccc1NC(=O)CN(C)CC(=O)c1[nH]c(C)c(C(C)=O)c1C	1	?	?	-11	i	-8%
CCOC(=O)c1ccc(NC(=O)c2sc3nc4c(cc3c2N)N2CCC4CC2)cc1	4	i	11%	·	i	0%
O=C(COc1ccc(Br)cc1)Nc1ccc(Cl)cc1C(=O)c1ccccc1	9	·	-3%	·	·	3%
Oc1ccc(Br)cc1CN1CCN(c2ccccc2)CC1	2	16µM*	7%	-10	i	-2%
CCC(=O)O[C@@H]1C=C2CCC3C(CCC4(C)C3CC[C@@H]4OC(=O)CC)C2CC1 (stereo not given in full)	3	·	·	·	·	·
